High-throughput results as filed in PubChem BioAssay.
A selection: hits, their analogues and other compounds. The true share with any hit is near 19%.
Pf growth 96h: Primary qHTS for delayed death inhibitors of the malarial parasite plastid, 96 hour incubation. P. falciparum luciferase reporter growth, 96 h. Potency, µM (doses to about 28.7 µM), for the others: at the top dose activity change, negative = inhibition, actives largely listed as inhibitors. actives 6.9% (n = 320,000); further: potency means the concentration at half of the fitted maximal effect; on the % scale 0 is the no-effect control and ±100 the full control effect
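Compounds incubated with erythrocytes infected by luciferase-expressing P. falciparum (2% hematocrit, 0.05% parasitemia final) for 96 hours, 37 C in 5% CO2. Growth inhibition scored as decreased luciferase luminescence.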
MARV entry inh: qHTS for inhibitors of binding or entry into cells for Marburg Virus; Potency, µM (highest dose often 37.8 µM), for inactives: top-dose activity change, negative = inhibition, hits mostly inhibitors; Marburg virus pseudotyped entry inhibition, cell reporter; actives 1.8% (n = 300,000); calls by dose curve; tested in HEK293 cells; further: potency means the concentration at half of the fitted maximal effect; on the % scale 0 is the no-effect control and ±100 the full control effect
Shiga inhibitor: A qHTS for Small Molecule Inhibitors of Shiga Toxin; Vero cells, Shiga toxin protein synthesis inhibition reporter; inhibition, % at 38.7 µM; actives 9.2% (n = 290,000); in the data active means inhibition mostly above about 28%, no sharp cut-off; inactive means mostly below about 43%; further: 0% is about no effect
Pf growth 48h: Primary qHTS for delayed death inhibitors of the malarial parasite plastid, 48 hour incubation | P. falciparum luciferase growth in erythrocytes, 48 h | Potency, µM (top dose mostly 28.7 µM), for the others: top-dose activity change, negative = inhibition, most hits filed as inhibitors | actives 5.9% (n = 310,000) | AID 504832, 2011; further: potency means the concentration at half of the fitted maximal effect; on the % scale 0 is the no-effect control and ±100 the full control effect
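Firefly luciferase activity from engineered P. falciparum reports growth; inhibitors lower the luminescent signal. Cultures contained 2% hematocrit erythrocytes at 0.1% final parasitemia.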
Cycloheximide cs: Cycloheximide Counterscreen for Small Molecule Inhibitors of Shiga Toxin; max response, %; actives 12% (n = 300,000); AID 2314, 2010; cell reporter, cycloheximide protein synthesis inhibition counterscreen; in the data active means max response mostly above about 13%, no sharp cut-off; inactive means mostly below about 14%; further: read at 38.3 µM for the half of the compounds with a filed dose; 0% is about no effect
LASV entry inh: qHTS for Inhibitors of binding or entry into cells for Lassa Virus; actives 1.2% (n = 300,000); Lassa virus pseudotype entry inhibition, cell reporter; AID 540256, 2011; Potency, µM (top dose mostly 37.9 µM), inactives show top-dose activity change, negative = inhibition, hits mostly inhibitors; calls by dose curve; tested in HEK293 cells; further: potency means the concentration at half of the fitted maximal effect; on the % scale 0 is the no-effect control and ±100 the full control effect; nearly all actives have a fitted effect of over 50% in size
An asterisk follows results filed as active; ? = inconclusive; / = no result shown; [ ] = remark or other dose. Unless noted, the call rests on the fitted dose curve; in most records, active means well fitted inhibition curve with a large enough effect; inconclusive means small, poorly fitted or top-dose-only effect, or another doubt; inactive means no such curve, though single readings can be large or run the other way.

SMILES | Pf growth 96h | MARV entry inh | Shiga inhibitor | Pf growth 48h | Cycloheximide cs | LASV entry inh
CNc1oc(-c2cccs2)nc1C#N | 7% | 7% | 16 | 41% | 1 | 7%
Cc1ccc(C)c(S(=O)(=O)NC(C)CCc2ccccc2)c1 (stereo not drawn) | 10% | ? | 14 | 9% | -2 | -7%
O=C(O)c1cc([N+](=O)[O-])ccc1N1CCCCC1 | ? | 0% | -10 | 17% | 5 | 10%
Cc1scc(CN2CCN(c3ccc(F)cc3)CC2)c1C | / | / | / | / | / | -2%[46.1 µM]
Cc1ccc(S(=O)(=O)C2(C(=O)N3CCCCCC3)CC2)cc1 | 4.1µM* | 14% | 16 | -1% | 8 | 16%
CN(C)CCN(C(=O)c1ccc(S(=O)(=O)N(C)c2ccccc2)cc1)c1nc2ccc(Cl)cc2s1 | ? | ? | 64* | -30% | 34* | -24%[46.1 µM]
O=C(c1ccc(Cl)s1)N1CCN(c2ccccc2)CC1 | ? | / | 28* | -17% | 17* | /
CCOC(=O)COc1ccccc1/C=C1/NC(=O)NC1=O | 10µM* | -1% | -5 | 14% | -4 | 0%
O=C(Cn1cc[n+](CC(=O)c2ccccc2)c1)c1ccccc1 | ? | -3%[46.1 µM] | -1 | 1µM* | 0 | -4%
O=C(NCC1CCCO1)c1ccc2c(=O)n(CC3CCCO3)c(=S)[nH]c2c1 (stereo not drawn) | ? | 30% | -24 | 9% | -6 | 0%
Cc1cc(C)n(C(=O)CNc2ccccc2Cl)n1 | 0% | 6% | 29 | 1% | -1 | 13%
CCc1nc(SCC(=O)c2cccs2)c2oc3ccccc3c2n1 | 0% | ? | 44 | 0% | 27* | -9%
COc1cccc(CNC(=O)Cc2c(C)c3cc4c(C)coc4cc3oc2=O)c1 | / | 8%[46.1 µM] | / | / | / | 2%[46.1 µM]
c1ccc(-n2nnnc2-c2cnc(-c3ccncc3)nc2-c2cccs2)cc1 | ? | -29% | -8 | 10µM* | 5 | -5%
O=C(CC1C(=O)NCCN1Cc1ccc(F)cc1)NCCN1CCCc2ccccc21 (stereo not drawn) | ? | / | 10 | -5% | -1 | /
CCCN1Cc2cccc(C(=O)N3CCN(c4ccc(F)cc4)CC3)c2C1=O | -10% | 6% | -8 | / | -2 | 26%
Cc1ccc(NC(=O)c2ccccc2)cc1OC(=O)c1ccccc1 | 58% | 8% | -3 | 51% | 13* | 17%
COc1ccc(-c2nn(-c3ccccc3)cc2/C=N/NS(=O)(=O)c2ccccc2)cc1 | 12µM* | ? | 21 | ? | 17 | -2%
NC(=O)[C@H](Cc1cc2ccccc2s1)NC(=O)[C@@H]1CC2(CC(c3cccc(NC(=O)[C@@H]4CCC(=O)N4)c3)=NO2)CN1C(=O)c1ccccc1 (stereo partly drawn) | 10µM* | / | -19 | 13µM* | -3 | /
O=C1CC(N2CCCCCC2)C(=O)N1c1ccc(F)cc1 (stereo not drawn) | 14% | / | 18 | 4% | -4 | /
COc1ccc2c(c1OC)C(=O)N(c1ccccc1)C2=O | -23% | 0%[46.1 µM] | 47* | -3% | 39* | ?
O=C(Nc1ccccc1F)c1cc2nc(C(F)F)cc(C(F)F)n2n1 | 114% | ? | 52* | 97% | 22* | -1%
CSc1nsc(SCC(=O)Nc2ccc3c(c2)OCCO3)n1 | / | -54% | 94 | 191% | 41* | ?
O=C(Nc1ccccc1N1CCN(C(=O)c2ccc(Cl)cc2)CC1)c1ccc2c(c1)OCO2 | / | ? | -13 | 3.7µM* | 6 | ?
Cc1ccc(CNC(=O)c2ccc(N3CCC4(CC3)CC(c3ccccc3)=NO4)c(NC(=O)c3cccc(C)c3)c2)cc1 | ? | / | / | 4.1µM* | / | /
SMILES | Pf growth 96h | MARV entry inh | Shiga inhibitor | Pf growth 48h | Cycloheximide cs | LASV entry inh
O=C(O)c1ccc(-n2cccc2/C=N\NC(=O)c2cc3cc(Br)ccc3o2)cc1 | 0% | -12%[46.1 µM] | 25 | ? | 1 | 4%
COc1ccc(S(=O)(=O)N2CCOCC2)cc1NC(=O)c1ccc(OC(F)F)cc1 | -7% | 2%[46.1 µM] | / | ? | / | 3%
Cc1cccc(C(=O)NNS(=O)(=O)c2ccc(F)cc2)c1O | 2% | 14% | 11 | 16% | 3 | 5%
CCCn1cc(S(=O)(=O)c2cc(C)ccc2C)c(=O)c2cc(F)c(N3CCN(CC)CC3)cc21 | / | / | / | / | / | 0%[46.1 µM]
Fc1ccc(C2=CCN(C(c3cccs3)c3nnnn3CCc3ccccc3)CC2)cc1 (stereo not drawn) | / | -2%[46.1 µM] | -4 | 0% | 6 | ?
Cc1cc(C(=O)N/N=C/c2ccccn2)n[nH]1 | 45% | / | 38 | 32% | 18* | /
O=C(CNS(=O)(=O)c1ccc2ccccc2c1)NCCc1ccccn1 | -2% | -10% | 12 | -3% | -4 | 17%
Clc1ccc2nc(COc3ccccc3)[nH]c2c1 | -4% | ? | / | 69% | 34* | ?
CN(C(=O)COC(=O)COc1ccccc1Cc1ccccc1)c1ccccc1 | 10% | -2%[46.1 µM] | / | -10% | / | 20%
CCSc1nnc(NC(=O)c2cnccn2)s1 | -12% | ? | -3 | 14% | -1 | 21%
Nc1ncnc2c1C1(CCCCC1)Cc1ccccc1-2 | 8.3µM* | ? | -12 | -16% | -3 | -8%
COc1ccccc1C(=O)COC(=O)c1cc(=O)[nH]c2ccccc12 | 26% | -1%[46.1 µM] | / | 21% | / | ?
O=C(NCCC1=CCCCC1)c1cnccn1 | / | ? | 42 | 111% | 20* | 1%
CC(C)NC(=O)CN1CCN(C(=O)c2ccc3oc(CCCc4ccccc4)nc3c2)CC1 | 21% | -16% | 28 | -29% | 20* | 11%
c1csc(-c2nc(NCC3CCCO3)c3ccccc3n2)c1 (stereo not drawn) | ? | 10µM* | -7 | -10% | -2 | -5%[46.1 µM]
CCOCCn1c(-c2ccc(OC)cc2)nc2ccccc21 | 118% | / | 29 | / | 22 | /
